The values below come from PubChem BioAssay (Tox21).

The nature of assay [1]: Nuclear factor erythroid 2-related factor 2/antioxidant responsive element (Nrf2/ARE) small molecule agonists: qHTS cell viability counter screen in human keratinocytes (AID 1919968; active = well fitted curve in the direction sought with a large enough effect in the repeat runs; an effect the other way counts as inactive or inconclusive; also: nearly all actives have a fitted effect of over 55% in size; also: potency is read from the fitted curve at half-maximal effect). Put shortly:
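KeratinoSens HaCaT cells, 1,500/well, preincubated 5 h, then exposed to compounds in DMSO for 23 h at 37 C/5% CO2. Viability read as CellTiter-Fluor fluorescence after 1 h, in the same wells as the ARE-luciferase read.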

For assay [2], the target named is Gonadotropin-releasing hormone receptor (Homo sapiens) (UniProt P30968). Briefly: Human gonadotropin-releasing hormone receptor (GnRHR) small molecule agonists, calcium flux assay in GnRHR-HEK293 cells (AID 1920063). Also: nearly all actives have a fitted effect of over 35% in size. Put shortly:
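HEK293 cells stably expressing human GnRHR were dye-loaded for 1 h at 37 C. Compound was added in agonist mode and fluorescence (Ex/Em 480/540) recorded kinetically for 3 min. Fifteen concentrations, triplicates.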

A short description of assay [3]: G protein-coupled receptor (GPCR) small molecule agonists, calcium flux assay: HEK293 wild type cell line counter screen (AID 1920065). Put shortly: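 Wild-type HEK293 cells plated 18 h, loaded with calcium dye 1 h at 37 C, then compounds added in agonist mode (ATP as positive control). Kinetic fluorescence Ex/Em 480/540 recorded 3 min at 1 sec intervals; 15 concentrations, triplicate.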
For orientation: Calcium assays in cells follow changes in intracellular calcium, usually with a dye or a luminescent sensor.

Assay [4] can be described thus: p53 small molecule agonists, cell-based qHTS assay with human liver microsomes (AID 1963577).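 Also: p53 response element beta-lactamase reporter cells with liver microsomes plus NADPH.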 Put shortly:
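p53RE-bla cells; 5 h settle, 37 C/5% CO2; cpd + HLM 0.5 mg/mL + NADPH 0.5 mg/mL (final); 16 h 37 C; LiveBLAzer 2 h RT dark; fluorescence readout.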
(Quantitative high-throughput screening tests each substance at several concentrations.)

Assay [5] is described as follows: p53 small molecule agonists, cell-based qHTS assay with rat liver microsomes (AID 1963578). Put shortly: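 Rat liver microsome activation: microsomes 0.5 mg/mL, NADPH 0.5 mg/mL final; p53RE-bla cells, 16 h 37 C; LiveBLAzer readout, 2 h RT dark.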
Assay [6] can be described thus: p53 small molecule agonists, cell-based qHTS assay with human liver microsomes: qHTS cell viability counter screen (AID 1963579). Also: nearly all actives have a fitted effect of over 45% in size. Put shortly: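 Luminescent CellTiter-Glo read-out, 30 min at room temperature, gauged cytotoxicity in p53RE-bla cells exposed 16 h at 37 C to DMSO-dissolved compounds with metabolic activation by human liver microsomes and NADPH, each 0.5 mg/mL final.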

Assay [7] in a line: p53 small molecule agonists, cell-based qHTS assay with rat liver microsomes: qHTS cell viability counter screen (AID 1963580). Also: nearly all actives have a fitted effect of over 45% in size. Put shortly:
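p53RE-bla HCT-116 cells (4,000/well) rested 5 h at 37 C, then given Tox21 compounds in DMSO with rat liver microsomes (0.5 mg/mL final) plus NADPH (0.5 mg/mL final) for 16 h at 37 C. Viability read by CellTiter-Glo luminescence after 30 min at room temperature.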

Assay [8] in a line: p53 small molecule agonists, cell-based qHTS assay: qHTS cell viability counter screen (AID 1963581). Also: nearly all actives have a fitted effect of over 45% in size. Also: potency is read from the fitted curve at half-maximal effect. Put shortly: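 p53RE-bla HCT-116 cells, compounds added 5 h after plating and incubated 16 h at 37 C. Cytotoxicity measured in the same wells as intracellular ATP by CellTiter-Glo luminescence after 30 min at room temperature.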
Assay [9] is described as follows: p53 small molecule agonists, cell-based qHTS assay (AID 1963582; active = well fitted activation curve with a large enough effect in the signal ratio in the repeat runs, not every such curve was filed as active; the % refers to the signal ratio). Put shortly:
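p53RE-bla reporter cells, compounds added in DMSO after 5 h plating, incubated 16 h at 37 C. Beta-lactamase read via 2 h room-temperature LiveBLAzer B/G FRET substrate, fluorescence intensity.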

Assay [10] deals with 5-hydroxytryptamine receptor 2A (Homo sapiens) (UniProt P28223). Briefly: 5-hydroxytryptamine receptor 2A (HTR2A) small molecule antagonists, cell-based qHTS assay (AID 1963586). Also: nearly all actives have a fitted effect of over 45% in size. Put shortly: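 Antagonist-mode intracellular calcium assay: DOI (4 nM) added after 5 min compound pre-incubation at room temperature to dye-loaded HTR2A-CHO cells. Fluorescence followed for 3 min, sampled every second.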

For assay [11] the target is unchanged. Briefly: 5-hydroxytryptamine receptor 2A (HTR2A) small molecule agonists, cell-based qHTS assay (AID 1963587). Also: nearly all actives have a fitted effect of over 30% in size. Put shortly:
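HTR2A-CHO cells, plated 18 h at 37 C/5% CO2, dye-loaded 1 h at 37 C; compounds in DMSO added by pin tool (agonist mode). Intracellular calcium flux read as kinetic fluorescence on FDSS over 2 min at 1 s intervals.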

In assay [12] the target is Muscarinic acetylcholine receptor M1 (Homo sapiens) (UniProt P11229). Description: Cholinergic receptor muscarinic 1 (CHRM1) small molecule antagonists, cell-based qHTS assay (AID 1963588). Also: nearly all actives have a fitted effect of over 40% in size. Put shortly: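 CHRM1-CHO calcium-flux assay, antagonist mode. Cells were seeded 18 h, dye-loaded 1 h at 37 C and given compound for 5 min at RT, then acetylcholine was added at 50nM. FDSS fluorescence was read 3 min; 15 concentrations, three runs.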

For assay [13] the target is unchanged. Description: Cholinergic receptor muscarinic 1 (CHRM1) small molecule agonists, cell-based qHTS assay (AID 1963589). Also: nearly all actives have a fitted effect of over 35% in size. Put shortly:
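CHO cells stably expressing human CHRM1 were loaded with calcium dye for 1 h at 37 C, then compound was added in agonist mode. Intracellular calcium fluorescence was followed kinetically at 1 s intervals. Fifteen concentrations were tested in three independent runs.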

Assay [14] can be described thus: cAMP Responsive Elements (CRE) small molecule agonists, cell-based qHTS assay (AID 1963590). Put shortly: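 CRE-bla HEK 293T cells, 2,000/well in DMEM with 10% dialyzed FBS and 25 mM HEPES, pre-incubated 18 h at 37 C, then exposed to compound 3 h at 37 C. Beta-lactamase reporter read with LiveBLAzer B/G FRET substrate after 2 h at room temperature.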
Assay [15] in a line: cAMP Responsive Elements (CRE) small molecule antagonists, cell-based qHTS assay (AID 1963591; active = well fitted inhibition curve with a large enough effect in the signal ratio in the repeat runs, not every such curve was filed as active; the % refers to the signal ratio). Put shortly: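 CRE-bla HEK293T cells plated 18 h, then given compound plus NKH477 at 0.25 uM final for 3 h at 37C. Beta-lactamase reporter read with LiveBLAzer B/G FRET substrate after 2 h at room temperature.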
For assay [16], the target named is Beta-2 adrenergic receptor (Homo sapiens) (UniProt P07550). Description: Adrenergic beta2 receptor (ADRB2) small molecule antagonists, cell-based qHTS assay (AID 1963592). Also: series mostly up to about 92 µM; nearly all actives have a fitted effect of over 50% in size. Put shortly: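 Cells (CHO, stable ADRB2 overexpression) incubated 18-20hr at 37C; compounds added from DMSO; agonist mix (1nM isoproterenol, 100uM IBMX, 25uM Ro-20-1724) added; 0.5hr RT; d2-cAMP and anti-cAMP-cryptate added; 1hr RT; 665/615 nm read.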

Assay [17] has as its target D(2) dopamine receptor (Homo sapiens) (UniProt P14416). Briefly: Dopamine D2 receptor (DRD2) small molecule agonists, cell-based qHTS assay (AID 1963594). Also: nearly all actives have a fitted effect of over 35% in size. Put shortly: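 HEK293 cells stably expressing DRD2 were cultured 24 h at 37 C, then given Ro20-1724 (0.1 mM final) and compounds for 10 min at room temperature. NKH477 (200nM) was then added for 30 min. cAMP was read by HTRF.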

The target is the same in assay [18]. Description: Dopamine D2 receptor (DRD2) small molecule antagonists, cell-based qHTS assay (AID 1963595; active = well fitted inhibition curve with a large enough effect in the signal ratio in the repeat runs, with a control signal flat; the % refers to the signal ratio). Put shortly:
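Antagonist mode in DRD2-HEK293 cells: after compound addition with 0.1 mM Ro20-1724, cells received quinpirole (12 nM) and NKH477 (200 nM) for 30 min at room temperature; HTRF cAMP read after 1 h detection.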

For assay [19], the target named is Beta-2 adrenergic receptor (Homo sapiens) (UniProt P07550). Briefly: Adrenergic beta2 receptor (ADRB2) small molecule agonists, cell-based qHTS assay (AID 1963593).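 Also: CHO cells stably overexpressing human ADRB2.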 Put shortly: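 CHO cells stably over-expressing ADRB2 were plated overnight at 37C, then dosed with compounds plus a stimulation mix containing 100uM IBMX and 25uM Ro-20-1724 for 0.5hr at room temperature. cAMP was measured by HTRF competition, 1hr.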

Assay [20] concerns the target KiSS-1 receptor (Homo sapiens) (UniProt Q969F8). Briefly: Human kisspeptin (KISS1R) small molecule agonists, calcium flux assay in KISS1R-HEK293 cells (AID 1920064; active = well fitted curve in the direction sought with a large enough effect in the repeat runs; an effect the other way counts as inactive or inconclusive). Put shortly: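 HEK293 cells stably expressing human KISS1R were loaded with calcium dye for 1 h at 37 C, then given compound; fluorescence (Ex/Em 480/540) was read kinetically for 3 min. Fifteen concentrations, triplicate.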

Where “and” joins values, the source holds several entries; their conditions need not be identical. Identical values can stand only once. Inconclusive results are not listed. Some structures have more than one record in an assay (separate samples or runs), and their calls can disagree. Calls of active or inactive are those of the source. Unless noted, calls follow the shape of the full dose curve.
% is scaled to controls: 0 for no effect and ±100 for the full control effect.

Gonadotropin-releasing hormone receptor (Homo sapiens), sequence (P30968 whole entry, looked up): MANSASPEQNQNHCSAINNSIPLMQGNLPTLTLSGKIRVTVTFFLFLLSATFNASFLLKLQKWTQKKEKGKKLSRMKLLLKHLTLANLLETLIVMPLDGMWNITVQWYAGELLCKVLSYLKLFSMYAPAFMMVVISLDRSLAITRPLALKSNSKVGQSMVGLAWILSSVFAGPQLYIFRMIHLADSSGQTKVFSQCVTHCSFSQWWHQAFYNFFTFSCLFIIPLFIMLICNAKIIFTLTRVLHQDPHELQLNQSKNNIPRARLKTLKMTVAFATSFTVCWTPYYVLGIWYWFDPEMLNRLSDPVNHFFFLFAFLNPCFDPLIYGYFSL
D(2) dopamine receptor (Homo sapiens), sequence (P14416 whole entry, looked up): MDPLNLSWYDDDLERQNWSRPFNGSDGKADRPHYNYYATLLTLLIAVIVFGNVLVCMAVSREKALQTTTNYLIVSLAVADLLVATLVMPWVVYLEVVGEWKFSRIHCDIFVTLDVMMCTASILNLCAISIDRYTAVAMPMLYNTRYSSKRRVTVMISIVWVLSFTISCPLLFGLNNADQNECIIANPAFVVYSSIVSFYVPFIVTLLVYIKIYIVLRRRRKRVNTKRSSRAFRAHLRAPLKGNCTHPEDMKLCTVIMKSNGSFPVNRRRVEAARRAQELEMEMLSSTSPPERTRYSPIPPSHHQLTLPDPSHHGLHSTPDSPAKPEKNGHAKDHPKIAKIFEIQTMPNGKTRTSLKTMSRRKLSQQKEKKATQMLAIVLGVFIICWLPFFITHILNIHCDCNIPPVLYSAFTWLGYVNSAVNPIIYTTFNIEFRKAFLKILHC
Beta-2 adrenergic receptor (Homo sapiens), sequence (P07550 whole entry, looked up): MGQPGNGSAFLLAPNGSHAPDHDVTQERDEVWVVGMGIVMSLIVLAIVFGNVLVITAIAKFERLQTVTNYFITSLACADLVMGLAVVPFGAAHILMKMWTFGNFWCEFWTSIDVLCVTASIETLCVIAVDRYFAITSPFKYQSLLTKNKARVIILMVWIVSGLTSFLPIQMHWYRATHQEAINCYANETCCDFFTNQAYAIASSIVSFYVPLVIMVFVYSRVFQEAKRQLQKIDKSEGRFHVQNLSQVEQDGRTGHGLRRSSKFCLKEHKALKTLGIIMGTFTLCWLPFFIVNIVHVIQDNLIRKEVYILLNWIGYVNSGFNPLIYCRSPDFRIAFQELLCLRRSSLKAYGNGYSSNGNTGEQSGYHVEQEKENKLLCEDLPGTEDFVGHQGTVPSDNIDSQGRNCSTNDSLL
KiSS-1 receptor (Homo sapiens), sequence (Q969F8 whole entry, looked up): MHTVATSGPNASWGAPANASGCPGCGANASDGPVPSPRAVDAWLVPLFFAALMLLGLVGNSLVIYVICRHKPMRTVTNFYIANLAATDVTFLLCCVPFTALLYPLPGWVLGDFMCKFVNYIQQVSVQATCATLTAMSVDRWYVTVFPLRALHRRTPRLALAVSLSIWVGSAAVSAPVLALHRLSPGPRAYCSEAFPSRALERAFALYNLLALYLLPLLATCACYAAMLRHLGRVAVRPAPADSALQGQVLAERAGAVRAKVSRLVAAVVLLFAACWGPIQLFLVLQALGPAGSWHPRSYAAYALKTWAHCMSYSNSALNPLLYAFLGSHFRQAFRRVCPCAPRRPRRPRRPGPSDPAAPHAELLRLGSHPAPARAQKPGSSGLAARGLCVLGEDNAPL
Muscarinic acetylcholine receptor M1 (Homo sapiens), sequence (P11229 whole entry, looked up): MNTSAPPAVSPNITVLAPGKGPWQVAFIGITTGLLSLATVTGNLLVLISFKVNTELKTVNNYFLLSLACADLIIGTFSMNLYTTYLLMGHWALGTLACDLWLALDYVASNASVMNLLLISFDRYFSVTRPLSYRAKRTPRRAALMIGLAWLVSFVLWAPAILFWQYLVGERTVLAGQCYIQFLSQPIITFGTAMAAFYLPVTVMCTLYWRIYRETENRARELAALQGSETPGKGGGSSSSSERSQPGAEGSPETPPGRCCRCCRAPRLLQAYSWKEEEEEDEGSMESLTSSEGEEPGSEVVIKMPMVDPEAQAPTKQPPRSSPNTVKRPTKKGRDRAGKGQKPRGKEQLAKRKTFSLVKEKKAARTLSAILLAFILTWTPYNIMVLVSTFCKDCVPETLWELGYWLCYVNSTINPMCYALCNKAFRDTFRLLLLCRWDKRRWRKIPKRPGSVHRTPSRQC
5-hydroxytryptamine receptor 2A (Homo sapiens), sequence (P28223 whole entry, looked up): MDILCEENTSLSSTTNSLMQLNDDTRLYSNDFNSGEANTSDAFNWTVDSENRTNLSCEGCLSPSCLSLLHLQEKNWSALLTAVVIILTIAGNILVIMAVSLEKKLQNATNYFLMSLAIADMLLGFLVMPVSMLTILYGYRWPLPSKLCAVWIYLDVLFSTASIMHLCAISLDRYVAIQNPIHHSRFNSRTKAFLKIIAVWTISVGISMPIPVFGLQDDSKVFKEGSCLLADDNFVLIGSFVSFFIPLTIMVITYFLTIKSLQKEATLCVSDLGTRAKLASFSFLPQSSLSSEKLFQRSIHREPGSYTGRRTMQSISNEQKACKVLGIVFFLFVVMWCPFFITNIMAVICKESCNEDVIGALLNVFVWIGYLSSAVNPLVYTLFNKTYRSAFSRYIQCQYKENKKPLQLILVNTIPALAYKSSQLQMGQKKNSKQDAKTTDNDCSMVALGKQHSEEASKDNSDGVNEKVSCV

As for `O=C(O)CN(CCCN(CC(=O)O)CC(=O)O)CC(=O)O`, the activity change, negative = cytotoxicity in assay [1] was -0.241% [at 19 µM] (inactive); in assay [6], 10.7% [at 13.5 µM] (inactive); in assay [7], 9.92% [at 13.5 µM] (inactive); in assay [8], 11.6% [at 13.5 µM] (inactive). The activity change in [2] is 14.7% [at 11.8 µM, stronger effect = higher value] (inactive). Further, the activation in assay [3] is 9.2% [at 11.8 µM] (inactive); in assay [4], -11.5% [at 13.5 µM] (inactive); in assay [5] it was -0.0734% [at 13.6 µM] (inactive); in assay [9], 5.83% [at 13.5 µM] (inactive); in assay [11], 8.84% [at 15.9 µM] (inactive); in assay [13] it was 5.74% [at 15.8 µM] (inactive). Besides, the values for the activation in assay [14] and in assay [17] were 1.21% [at 19 µM] (inactive) and -4.48% [at 19 µM] (inactive), respectively. For the same compound, the activity, negative = inhibition was 19% [at 12.7 µM] (inactive) in assay [10] and -1.12% [at 12.6 µM] (inactive) in assay [12]. For the same compound, the activity change, negative = inhibition was 19.1% [at 18.9 µM] (inactive) in [15], 0.405% [at 19 µM] (inactive) in assay [16] and 6.03% [at 18.9 µM] (inactive) in [18].

With `CC(C)(C)NC(=O)[C@@H]1CN(Cc2cccnc2)CCN1C[C@@H](O)C[C@@H](Cc1ccccc1)C(=O)N[C@H]1c2ccccc2C[C@H]1O`, the Potency result in assay [1], in assay [2], in [3], in assay [8], in assay [9] and in assay [14] was “inactive” throughout. The Potency result in assay [16], in [19], in assay [17] and in assay [18] was “inactive” throughout.

On to `CCCCCCCCS`, for which the Potency entry in [1], in assay [2], in assay [3], in assay [4], in assay [5] and in assay [6] was “inactive” in each case. Moreover, the Potency entry in [7], in assay [8], in assay [9], in [10], in [11] and in assay [12] was “inactive” in each case. The Potency entry in assay [13], in assay [14], in assay [15] and in assay [17] was “inactive” in each case.

Take `CC(=O)C(C)O` (configuration not stated): the Potency result in [1], in [2], in assay [3], in assay [4], in assay [5] and in [6] was “inactive” throughout. For the same compound, the Potency result in [7], in assay [8], in assay [9], in assay [10], in assay [11] and in assay [12] was “inactive” in each case. In addition, the Potency entry in assay [13], in assay [15], in assay [16], in assay [19], in assay [17] and in assay [18] was “inactive” throughout.

As to `Cc1ccc(C=O)cc1`, the Potency entry in assay [1], in assay [20], in assay [4], in assay [6], in assay [7] and in [8] was “inactive” in each case. For the same compound, the Potency result in [9], in assay [10], in [11], in assay [12], in assay [14] and in assay [15] was “inactive” in each case. Also, the Potency entry in assay [16], in assay [17] and in [18] was “inactive” each time.

As to `Oc1cccc2ccccc12`, the Potency result in assay [1], in assay [20], in assay [4], in assay [5], in assay [6] and in [8] was “inactive” in each case. Also, the Potency entry in assay [9], in [10], in assay [11], in assay [12], in assay [13] and in assay [14] was “inactive” throughout. The Potency result in assay [15], in [16] and in [17] was “inactive” each time.

For `CC1=CC(=O)c2ccccc2C1=O`, the Potency was 27.3 µM (active) and 26.6 µM (active) in [1]; 40.8 µM (active) and inactive in [8]. For the same compound, the Potency result in [20], in assay [3], in assay [4], in assay [5], in assay [6] and in assay [7] was “inactive” throughout. Besides, the Potency result in [9], in [10], in [11], in assay [12], in assay [13] and in [15] was “inactive” throughout. Also, the Potency result in [16], in assay [19], in [17] and in assay [18] was “inactive” throughout.

As to `CCC(C)(O)CCC=C(C)C` (configuration not stated), the Potency entry in assay [2], in [20], in assay [3], in assay [4], in [5] and in assay [6] was “inactive” each time. Moreover, the Potency entry in assay [7], in [8], in assay [9], in assay [10], in assay [11] and in [12] was “inactive” throughout. Besides, the Potency result in [13], in assay [14], in assay [15], in assay [16] and in [19] was “inactive” each time.
